Records with an inconclusive call do not appear. Active and inactive are the calls of the source. Unless noted, the call rests on the fitted dose curve; in most records, active means well fitted curve in the direction sought with a large enough effect in the repeat runs; inconclusive means weak or mixed curves; inactive means no such curve, though single readings can be large; an effect the other way counts as inactive or inconclusive.
Experiments:
[1] = qHTS assay to identify small molecule agonists of the hypoxia (HIF-1) signaling pathway - cell viability counter screen (AID 1224844; calls by dose curve; further: nearly all actives have a fitted effect of over 50% in size)
Outline: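 Viability counter screen: HRE-bla ME-180 cells plated 5 hrs before compound addition, treated 17 hrs at 37C and 5% CO2, then CellTiter-Glo added after the FRET reporter read; luminescence after 30 min.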

[2] = qHTS assay to identify small molecule agonists of H2AX (AID 1224845; active means well fitted activation curve with a large enough effect in the signal ratio in the repeat runs, not every such curve was filed as active; the % refers to the signal ratio)
Outline: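 Wild-type CHO-K1 cells, plated overnight, exposed 3hr at 37C to 15 concentrations (0.76% DMSO final). Lysed, then HTRF anti-pH2AX (S139) cryptate and anti-H2AX-d2 antibodies, 24 hr room temperature; 665/620 nm emission read.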

[3] = qHTS assay to identify small molecule agonists of the hypoxia (HIF-1) signaling pathway (AID 1224846; active means well fitted activation curve with a large enough effect in the signal ratio in the repeat runs, not every such curve was filed as active; the % refers to the signal ratio)
Outline: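 Agonist mode reporter screen. ME-180 cells stably expressing bla under HRE control received test compounds in DMSO for 17 hrs (37C, 5% CO2), and beta-lactamase activity was then detected with the CCF4-AM FRET substrate.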

[4] = qHTS assay to identify small molecule agonists of H2AX - cell viability counter screen (AID 1224847; calls by dose curve; further: nearly all actives have a fitted effect of over 30% in size; further: potency means the concentration at half of the fitted maximal effect)
Outline: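 Counter-screen for viability: CellTiter-Glo ATP luminescence read after 3 h compound treatment (15-point titration, 0.76% DMSO final) of CHO-K1 cells at 37C, with 30 min room-temperature reagent incubation.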

[5] = qHTS RealTime-Glo MT Cell Viability Assay in HepG2 cells - 24 hour (AID 1224867); further: nearly all actives have a fitted effect of over 50% in size
Outline: (§1)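 HepG2 suspension premixed with RealTime-Glo reagents is plated at 600 cells per well and left 5 h at 37 C/5% CO2. Compounds in DMSO then go in, and bioluminescence reflecting viable cell number is recorded over 40 h.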

[6] = qHTS RealTime-Glo MT Cell Viability Assay in HEK293 cells - 32 hour (AID 1224868); further: top concentration of the series differs between compounds; nearly all actives have a fitted effect of over 50% in size
Outline: (§2)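 Reads taken at 0, 8, 16, 24, 32 and 40 h from the same wells. HEK293 cells (600/well) carried RealTime-Glo reagents from seeding, with compound added after a 5 h settle at 37 C.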

[7] = A CellTox Green Cytotoxicity Assay to monitor cytotoxicity in HEK293 cells - 0 hour (AID 1224869); further: nearly all actives have a fitted effect of over 50% in size
Outline: (§3)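 Dead-cell fluorescence measured kinetically: asymmetric cyanine dye, HEK293, 600 cells/well, 5 h settle, 23 nL cpd/DMSO, 37 C, reads 0–40 h every 8 h.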

[8] = A CellTox Green Cytotoxicity Assay to monitor cytotoxicity in HEK293 cells - 40 hour (AID 1224871); further: nearly all actives have a fitted effect of over 45% in size
Outline: as §3

[9] = qHTS RealTime-Glo MT Cell Viability Assay in HEK293 cells - 16 hour (AID 1224872)
Outline: as §2

[10] = qHTS RealTime-Glo MT Cell Viability Assay in HepG2 cells - 8 hour (AID 1224873); further: nearly all actives have a fitted effect of over 55% in size
Outline: (§4)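 HepG2 cells (600/well) mixed with RealTime-Glo MT reagent, settled 5 h at 37 C/5% CO2 before compound addition. Nonlytic NanoLuc luminescence from viable-cell prosubstrate reduction read repeatedly during 40 h treatment at 37 C.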

[11] = qHTS RealTime-Glo MT Cell Viability Assay in HEK293 cells - 40 hour (AID 1224874); conditions: RealTime-Glo luminescence; max response: active compounds read low; further: nearly all actives have a fitted effect of over 50% in size
Outline: (§5)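 600 HEK293 cells per well, dispensed already mixed with RealTime-Glo MT reagents. Compound dosing came 5 h later. The same wells were read for luminescence at 0, 8, 16, 24, 32 and 40 h of exposure at 37 C.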

[12] = A CellTox Green Cytotoxicity Assay to monitor cytotoxicity in HEK293 cells - 24 hour (AID 1224875); further: nearly all actives have a fitted effect of over 45% in size
Outline: as §3

[13] = A CellTox Green Cytotoxicity Assay to monitor cytotoxicity in HepG2 cells - 16 hour (AID 1224876); further: nearly all actives have a fitted effect of over 45% in size
Outline: (§6)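 First, HepG2 cells (600/well) mixed with reagent were plated; second, after 5 h at 37 C they received compounds via pintool; third, fluorescence was measured at 0 h through 40 h at 8 h intervals.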

[14] = qHTS RealTime-Glo MT Cell Viability Assay in HepG2 cells - 32 hour (AID 1224877); further: nearly all actives have a fitted effect of over 55% in size
Outline: as §1

[15] = A CellTox Green Cytotoxicity Assay to monitor cytotoxicity in HepG2 cells - 24 hour (AID 1224878); further: nearly all actives have a fitted effect of over 45% in size
Outline: as §6

[16] = A CellTox Green Cytotoxicity Assay to monitor cytotoxicity in HepG2 cells - 40 hour (AID 1224879); further: nearly all actives have a fitted effect of over 40% in size
Outline: as §6

[17] = qHTS RealTime-Glo MT Cell Viability Assay in HEK293 cells - 0 hour (AID 1224880)
Outline: as §5

[18] = qHTS RealTime-Glo MT Cell Viability Assay in HepG2 cells - 40 hour (AID 1224870); further: nearly all actives have a fitted effect of over 50% in size
Outline: as §4

[19] = qHTS assay to identify small molecule antagonists of the estrogen related receptor (ERR) signaling pathway from Tox21 library (AID 1224848); further: nearly all actives have a fitted effect of over 50% in size
Outline: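 Compounds dissolved in DMSO are pin-transferred onto ERR reporter cells (2,000 per well) that have settled for 6 h at 37 C. Plates then incubate 18 h at 37 C before ONE-Glo luciferase reagent and a luminescence read 30 min later.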

[20] = qHTS assay to identify small molecule agonists of the estrogen related receptor (ERR) signaling pathway from Tox21 library (AID 1224849; calls by dose curve; further: nearly all actives have a fitted effect of over 15% in size); conditions: ERR reporter cell line, ONE-Glo luciferase, 18 h; at 92.4 µM (top of the series) unless noted
Outline: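 Quantitative HTS in agonist format: NTP ERR cell line, compounds transferred in DMSO after 6 h plating, 18 h incubation at 37 C, ONE-Glo luminescence endpoint.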
On the % scale 0 is the no-effect control and ±100 the full control effect.

CC1(C)[C@H]2CC[C@]1(C)[C@H](O)C2
inactive: Potency [1] | Potency [2] | outcome [3] | Potency [5] | Potency [6] | Potency [7] | Potency [8] | Potency [9] | Potency [10] | max response [11] -5.57% | Potency [12] | Potency [13] | Potency [14] | Potency [15] | Potency [16] | Potency [17]
active: Potency [4] 1.6 µM

CCCC(=O)OCC
inactive: Potency [1] | Potency [2] | outcome [3] | Potency [4] | Potency [5] | Potency [7] | Potency [18] | Potency [8] | Potency [9] | Potency [10] | max response [11] 20% | Potency [12] | Potency [13] | Potency [14] | Potency [15] | Potency [16] | Potency [17]

C=C(C)C(=O)OCCN(C)C
inactive: Potency [1] | Potency [2] | outcome [3] | Potency [4] | Potency [5] | Potency [6] | Potency [7] | Potency [9] | Potency [10] | max response [11] 0.256% | Potency [12] | Potency [13] | Potency [14] | Potency [15]

CC(C)(Oc1ccc(Cl)cc1)C(=O)OCCCOC(=O)C(C)(C)Oc1ccc(Cl)cc1
inactive: Potency [1] | Potency [2] | outcome [3] | Potency [4] | Potency [5] | Potency [6] | Potency [7] | Potency [8] | Potency [10] | max response [11] -17.7% | Potency [12] | Potency [13] | Potency [14] | Potency [15] | Potency [16] | Potency [17]

O=C(O)c1cn(C2CC2)c2cc(Cl)c(F)cc2c1=O
inactive: Potency [1] | Potency [2] | outcome [3] | Potency [4] | Potency [5] | Potency [18] | Potency [10] | Potency [13] | Potency [14]

CCCCOC(O)CC (stereo not drawn)
inactive: Potency [1] | Potency [2] | outcome [3] | Potency [4] | Potency [5] | Potency [6] | Potency [7] | Potency [8] | Potency [9] | Potency [10] | max response [11] 3% | Potency [12] | Potency [13] | Potency [14] | Potency [15] | Potency [16] | Potency [17]

CCCCOC(=O)/C=C\C(=O)OCCCC
inactive: Potency [1] | Potency [2] | outcome [3] | Potency [19] | activity change, positive = activation [20] -7.95% | Potency [5] | Potency [6] | Potency [7] | Potency [18] | Potency [9] | Potency [10] | Potency [13] | Potency [14] | Potency [15]

CC(C)c1cccc(C(C)C)c1NC(=O)NS(=O)(=O)c1cc(C(C)(C)O)co1
inactive: Potency [1] | Potency [2] | outcome [3] | Potency [4] | Potency [5] | Potency [6] | Potency [7] | Potency [8] | Potency [9] | Potency [10] | Potency [12] | Potency [13] | Potency [14] | Potency [16]

Reference: PubChem BioAssay (Tox21)
